Test results: paper PMC7862700, “An all-to-all approach to the identification of sequence-specific readers for epigenetic DNA modifications on cytosine”

The sequences below were run against T1, ERF (Homo sapiens, UniProt P50548 1-548) (assay: DAPPL (digital affinity profiling via proximity ligation, sequencing); 10 mM Tris-HCl pH 7.5, 50 mM NaCl, 1 mM DTT, 4% glycerol, room temperature, 30 min; GST-TFs on glutathione beads, 16-mer random dsDNA library, 0.1% formaldehyde crosslink after washing; high values mean tight binding). Conditions: protein: recombinant; tags: N-terminal GST; dsDNA, one strand shown.
T1 sequence: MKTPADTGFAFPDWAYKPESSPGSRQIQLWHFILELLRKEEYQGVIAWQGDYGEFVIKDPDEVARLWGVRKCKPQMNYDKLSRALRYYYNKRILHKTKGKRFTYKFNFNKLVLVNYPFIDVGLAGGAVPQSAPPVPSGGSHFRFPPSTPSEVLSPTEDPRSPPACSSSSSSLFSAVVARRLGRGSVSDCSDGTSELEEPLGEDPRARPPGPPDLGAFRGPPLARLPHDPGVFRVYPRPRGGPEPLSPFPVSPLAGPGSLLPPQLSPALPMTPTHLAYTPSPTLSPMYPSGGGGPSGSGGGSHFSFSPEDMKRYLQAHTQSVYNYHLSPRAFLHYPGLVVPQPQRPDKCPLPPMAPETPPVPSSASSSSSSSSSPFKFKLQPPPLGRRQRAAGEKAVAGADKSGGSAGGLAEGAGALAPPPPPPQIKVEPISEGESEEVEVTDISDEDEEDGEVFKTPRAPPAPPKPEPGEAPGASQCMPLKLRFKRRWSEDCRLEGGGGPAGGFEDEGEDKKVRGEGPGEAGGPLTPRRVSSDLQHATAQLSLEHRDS
Method in brief: (§1)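 After expression in yeast as GST fusions, human transcription factors were bound to glutathione beads, DNA-barcoded and mixed with a tag-only sample. The pools were incubated with 200 nmole of a 16-mer random double-stranded DNA library in Tris/NaCl/DTT/glycerol buffer (30 min, room temperature), washed and crosslinked with 0.1% formaldehyde. Proximity ligation with BsaI/T4 ligase ran for 1 h at 37 °C, before PCR amplification and sequencing on an Illumina NextSeq500. Binding signal is a hexamer's read frequency for a factor divided by its frequency for the tag-only sample.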
For TTACAC, the binding signal was 1.2 fold enrichment (6-mer frequency, TF over GST control).
In the case of TATATC, the binding signal is reported as 1.61 fold enrichment (6-mer frequency, TF over GST control).
In the case of TAAAAT, the binding signal is reported as 1.22 fold enrichment (6-mer frequency, TF over GST control).
In the case of CCATAA, the binding signal is reported as 1.24 fold enrichment (6-mer frequency, TF over GST control).
AACCCT was tested, and the binding signal was 1.17 fold enrichment (6-mer frequency, TF over GST control).
For AATCTG, the binding signal was 1.41 fold enrichment (6-mer frequency, TF over GST control).
With TTTTAT the binding signal was 1.17 fold enrichment (6-mer frequency, TF over GST control).
With TTTCGA the binding signal was 1.61 fold enrichment (6-mer frequency, TF over GST control).
With CTTAGT the binding signal was 1.29 fold enrichment (6-mer frequency, TF over GST control).
CATCCT was tested, and the binding signal was 1.49 fold enrichment (6-mer frequency, TF over GST control).
ATCCTG was tested, and the binding signal was 1.28 fold enrichment (6-mer frequency, TF over GST control).
For ACTACG, the binding signal was 1.34 fold enrichment (6-mer frequency, TF over GST control).
For TTCGAA, the binding signal was 1.33 fold enrichment (6-mer frequency, TF over GST control).
In the case of AACCTT, the binding signal is reported as 1.39 fold enrichment (6-mer frequency, TF over GST control).
In the case of TACCTT, the binding signal is reported as 1.51 fold enrichment (6-mer frequency, TF over GST control).
For CCTTCC, the binding signal was 2.26 fold enrichment (6-mer frequency, TF over GST control).
With CTTATC the binding signal was 1.12 fold enrichment (6-mer frequency, TF over GST control).
With CCTACG the binding signal was 1.37 fold enrichment (6-mer frequency, TF over GST control).
In the case of TACATG, the binding signal is reported as 1.34 fold enrichment (6-mer frequency, TF over GST control).
With CTGCGA the binding signal was 1.22 fold enrichment (6-mer frequency, TF over GST control).
GGACCT was tested, and the binding signal was 1.31 fold enrichment (6-mer frequency, TF over GST control).
GAATAA was tested, and the binding signal was 1.23 fold enrichment (6-mer frequency, TF over GST control).
TATGCT was tested, and the binding signal was 1.18 fold enrichment (6-mer frequency, TF over GST control).
TCTCTA was tested, and the binding signal was 1.24 fold enrichment (6-mer frequency, TF over GST control).
With ATTCTC the binding signal was 1.22 fold enrichment (6-mer frequency, TF over GST control).
For ACTCCG, the binding signal was 1.37 fold enrichment (6-mer frequency, TF over GST control).
ACACTT was tested, and the binding signal was 1.51 fold enrichment (6-mer frequency, TF over GST control).
In the case of CTTTAT, the binding signal is reported as 1.08 fold enrichment (6-mer frequency, TF over GST control).
GCTTCT was tested, and the binding signal was 1.64 fold enrichment (6-mer frequency, TF over GST control).
CTTCGG was tested, and the binding signal was 1.68 fold enrichment (6-mer frequency, TF over GST control).
In the case of TTATTT, the binding signal is reported as 1.26 fold enrichment (6-mer frequency, TF over GST control).
In the case of CCTGAC, the binding signal is reported as 1.37 fold enrichment (6-mer frequency, TF over GST control).
With ATCCCT the binding signal was 1.33 fold enrichment (6-mer frequency, TF over GST control).
With TTTGCT the binding signal was 1.39 fold enrichment (6-mer frequency, TF over GST control).
For ACCTGC, the binding signal was 1.35 fold enrichment (6-mer frequency, TF over GST control).
TATCCG was tested, and the binding signal was 2.52 fold enrichment (6-mer frequency, TF over GST control).
TTAAAG was tested, and the binding signal was 1.25 fold enrichment (6-mer frequency, TF over GST control).
TTCTGA was tested, and the binding signal was 1.16 fold enrichment (6-mer frequency, TF over GST control).
With ACAAAT the binding signal was 1.3 fold enrichment (6-mer frequency, TF over GST control).
With ACAGCT the binding signal was 1.24 fold enrichment (6-mer frequency, TF over GST control).

The sequences below were run against T2, ETV3L (Homo sapiens, UniProt Q6ZN32 1-361) in the same assay as above. Conditions: protein: recombinant; tags: N-terminal GST; dsDNA, one strand shown.
T2 sequence: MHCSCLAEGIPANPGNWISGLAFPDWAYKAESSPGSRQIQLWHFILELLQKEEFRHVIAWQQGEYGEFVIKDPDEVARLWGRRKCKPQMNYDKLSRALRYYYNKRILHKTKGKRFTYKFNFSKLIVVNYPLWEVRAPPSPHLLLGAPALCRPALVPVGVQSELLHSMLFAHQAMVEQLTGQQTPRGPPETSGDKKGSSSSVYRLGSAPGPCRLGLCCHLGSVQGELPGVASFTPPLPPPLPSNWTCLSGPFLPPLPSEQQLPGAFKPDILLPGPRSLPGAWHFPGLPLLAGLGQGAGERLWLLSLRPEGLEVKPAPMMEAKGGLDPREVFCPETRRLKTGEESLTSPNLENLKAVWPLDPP
Method in brief: as §1
TTACAC was tested, and the binding signal was 1.15 fold enrichment (6-mer frequency, TF over GST control).
In the case of TATATC, the binding signal is reported as 1.56 fold enrichment (6-mer frequency, TF over GST control).
TAAAAT was tested, and the binding signal was 1.28 fold enrichment (6-mer frequency, TF over GST control).
For CCATAA, the binding signal was 1.22 fold enrichment (6-mer frequency, TF over GST control).
AACCCT was tested, and the binding signal was 1.24 fold enrichment (6-mer frequency, TF over GST control).
In the case of AATCTG, the binding signal is reported as 1.39 fold enrichment (6-mer frequency, TF over GST control).
TTTTAT was tested, and the binding signal was 1.39 fold enrichment (6-mer frequency, TF over GST control).
In the case of TTTCGA, the binding signal is reported as 1.54 fold enrichment (6-mer frequency, TF over GST control).
In the case of CTTAGT, the binding signal is reported as 1.18 fold enrichment (6-mer frequency, TF over GST control).
In the case of CATCCT, the binding signal is reported as 1.69 fold enrichment (6-mer frequency, TF over GST control).
With ATCCTG the binding signal was 1.49 fold enrichment (6-mer frequency, TF over GST control).
For ACTACG, the binding signal was 1.31 fold enrichment (6-mer frequency, TF over GST control).
For TTCGAA, the binding signal was 1.25 fold enrichment (6-mer frequency, TF over GST control).
AACCTT was tested, and the binding signal was 1.27 fold enrichment (6-mer frequency, TF over GST control).
In the case of TACCTT, the binding signal is reported as 1.34 fold enrichment (6-mer frequency, TF over GST control).
For CCTTCC, the binding signal was 2.48 fold enrichment (6-mer frequency, TF over GST control).
In the case of CTTATC, the binding signal is reported as 1.22 fold enrichment (6-mer frequency, TF over GST control).
CCTACG was tested, and the binding signal was 1.59 fold enrichment (6-mer frequency, TF over GST control).
TACATG was tested, and the binding signal was 1.2 fold enrichment (6-mer frequency, TF over GST control).
For CTGCGA, the binding signal was 1.4 fold enrichment (6-mer frequency, TF over GST control).
In the case of GGACCT, the binding signal is reported as 1.43 fold enrichment (6-mer frequency, TF over GST control).
GAATAA was tested, and the binding signal was 1.15 fold enrichment (6-mer frequency, TF over GST control).
TATGCT was tested, and the binding signal was 1.45 fold enrichment (6-mer frequency, TF over GST control).
In the case of TCTCTA, the binding signal is reported as 1.29 fold enrichment (6-mer frequency, TF over GST control).
For ATTCTC, the binding signal was 1.31 fold enrichment (6-mer frequency, TF over GST control).
ACTCCG was tested, and the binding signal was 1.52 fold enrichment (6-mer frequency, TF over GST control).
With ACACTT the binding signal was 1.64 fold enrichment (6-mer frequency, TF over GST control).
In the case of CTTTAT, the binding signal is reported as 1.22 fold enrichment (6-mer frequency, TF over GST control).
In the case of GCTTCT, the binding signal is reported as 1.37 fold enrichment (6-mer frequency, TF over GST control).
With CTTCGG the binding signal was 1.42 fold enrichment (6-mer frequency, TF over GST control).
TTATTT was tested, and the binding signal was 1.38 fold enrichment (6-mer frequency, TF over GST control).
With CCTGAC the binding signal was 1.59 fold enrichment (6-mer frequency, TF over GST control).
With ATCCCT the binding signal was 1.35 fold enrichment (6-mer frequency, TF over GST control).
In the case of TTTGCT, the binding signal is reported as 1.22 fold enrichment (6-mer frequency, TF over GST control).
For ACCTGC, the binding signal was 1.42 fold enrichment (6-mer frequency, TF over GST control).
TATCCG was tested, and the binding signal was 2.45 fold enrichment (6-mer frequency, TF over GST control).
With TTAAAG the binding signal was 1.2 fold enrichment (6-mer frequency, TF over GST control).
With TTCTGA the binding signal was 1.35 fold enrichment (6-mer frequency, TF over GST control).
For ACAAAT, the binding signal was 1.15 fold enrichment (6-mer frequency, TF over GST control).
With ACAGCT the binding signal was 1.19 fold enrichment (6-mer frequency, TF over GST control).

Each sequence was assayed against T3, ETS2 (Homo sapiens, UniProt P15036 1-469) in the same assay as above. Conditions: protein: recombinant; tags: N-terminal GST; dsDNA, one strand shown.
T3 sequence: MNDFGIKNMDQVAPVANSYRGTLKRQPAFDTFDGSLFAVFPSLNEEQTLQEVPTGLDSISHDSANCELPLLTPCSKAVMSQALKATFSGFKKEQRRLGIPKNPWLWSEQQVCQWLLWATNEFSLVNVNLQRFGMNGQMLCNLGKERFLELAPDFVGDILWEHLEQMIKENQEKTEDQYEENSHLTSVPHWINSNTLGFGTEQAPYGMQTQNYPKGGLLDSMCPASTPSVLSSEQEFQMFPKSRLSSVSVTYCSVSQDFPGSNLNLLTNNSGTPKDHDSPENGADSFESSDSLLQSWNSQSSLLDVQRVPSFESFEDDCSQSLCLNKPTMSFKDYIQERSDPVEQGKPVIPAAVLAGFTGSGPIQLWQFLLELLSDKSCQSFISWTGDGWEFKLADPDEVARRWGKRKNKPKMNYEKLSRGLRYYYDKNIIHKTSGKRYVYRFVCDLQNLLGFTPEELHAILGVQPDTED
Method in brief: as §1
TTACAC was tested, and the binding signal was 1.22 fold enrichment (6-mer frequency, TF over GST control).
With TATATC the binding signal was 1.64 fold enrichment (6-mer frequency, TF over GST control).
With TAAAAT the binding signal was 1.28 fold enrichment (6-mer frequency, TF over GST control).
For CCATAA, the binding signal was 1.22 fold enrichment (6-mer frequency, TF over GST control).
AACCCT was tested, and the binding signal was 1.26 fold enrichment (6-mer frequency, TF over GST control).
AATCTG was tested, and the binding signal was 1.52 fold enrichment (6-mer frequency, TF over GST control).
In the case of TTTTAT, the binding signal is reported as 1.23 fold enrichment (6-mer frequency, TF over GST control).
With TTTCGA the binding signal was 1.42 fold enrichment (6-mer frequency, TF over GST control).
With CTTAGT the binding signal was 1.15 fold enrichment (6-mer frequency, TF over GST control).
With CATCCT the binding signal was 1.61 fold enrichment (6-mer frequency, TF over GST control).
For ATCCTG, the binding signal was 1.56 fold enrichment (6-mer frequency, TF over GST control).
For ACTACG, the binding signal was 1.26 fold enrichment (6-mer frequency, TF over GST control).
TTCGAA was tested, and the binding signal was 1.24 fold enrichment (6-mer frequency, TF over GST control).
For AACCTT, the binding signal was 1.38 fold enrichment (6-mer frequency, TF over GST control).
With TACCTT the binding signal was 1.44 fold enrichment (6-mer frequency, TF over GST control).
CCTTCC was tested, and the binding signal was 2.41 fold enrichment (6-mer frequency, TF over GST control).
In the case of CTTATC, the binding signal is reported as 1.12 fold enrichment (6-mer frequency, TF over GST control).
CCTACG was tested, and the binding signal was 1.35 fold enrichment (6-mer frequency, TF over GST control).
With TACATG the binding signal was 1.2 fold enrichment (6-mer frequency, TF over GST control).
With CTGCGA the binding signal was 1.29 fold enrichment (6-mer frequency, TF over GST control).
